Compound activity as filed in PubChem BioAssay.
RAD52 inh: blocks human RAD52 DNA annealing; P43351; recombinant RAD52 DNA annealing, FRET fluorescence; inhibition, % at 18.7 µM; 360,000 tested, 0.46% active;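 active = every replicate showing at least 50% inhibition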
RAD54 branch: RAD54 (human) branch migration inhibition; RAD54 Holliday junction branch migration, FAM/BHQ fluorescence; 360,000 tested, 0.14% active; inhibition, % at 10.4 µM; Q92698;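 active = mean normalized replicate activity at least 40 and at least half of replicates scoring 40 or more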;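 also: inhibitors cause a drop in the FAM fluorescence signal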
Casp6 inh: caspase-6 (human) enzyme inhibition | P55212 | purified caspase-6, Z-VEID-R110 cleavage fluorescence | inhibition, % at 12.5 µM | 350,000 tested, 0.53% active | AID 686996;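 active = mean inhibition across replicates at least about 35%, with every replicate also reaching that limit, limit read from the data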
Target sequence (P55212 24-179 limits assumed): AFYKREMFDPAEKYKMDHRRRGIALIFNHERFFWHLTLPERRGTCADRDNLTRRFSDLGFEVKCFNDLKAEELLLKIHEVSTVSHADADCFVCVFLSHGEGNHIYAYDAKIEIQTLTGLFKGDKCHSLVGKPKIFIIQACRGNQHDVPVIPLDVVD
Target sequence (P55212 194-293 limits assumed): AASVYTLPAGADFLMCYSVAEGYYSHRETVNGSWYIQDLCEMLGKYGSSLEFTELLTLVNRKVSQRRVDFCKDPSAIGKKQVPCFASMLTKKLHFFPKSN
Glyco luc inh: N-linked glycosylation inhibition; reporter increase, % at 12.5 µM; 360,000 tested, 0.23% active; D54 ERlucT glycosylation luciferase reporter, 24 h; percent of 100 nM tunicamycin response;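 active = mean luciferase reporter signal, scaled so untreated is 0 and the glycosylation-blocking control 100, at or above a set limit in every replicate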;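 also: luciferase carries N-glycosylation sites so blocking glycosylation raises the light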
NSD2 HMT inh: blocks human histone methyltransferase NSD2 | O96028 | NSD2 peptide methylation, AlphaScreen, 120 min | inhibition, % at 12.5 µM | 310,000 tested, 0.54% active | AID 743445; in the data active = inhibition above about 50%
Numbers stand for hits; – = inactive; · = no result given; ! = not confirmed by another sample. Only some compounds are listed: those with a hit (about 1.2% of all), similar ones and a draw of the others.

SMILES	RAD52 inh	RAD54 branch	Casp6 inh	Glyco luc inh	NSD2 HMT inh
COc1ccc(CNC(=O)C[C@H]2CC[C@@H](NS(=O)(=O)c3cccc(OC)c3)[C@@H](CO)O2)cc1	–	–	–	·	·
NCC[C@@H]1CC[C@H](NC(=O)c2ccccc2F)[C@@H](CO)O1	–	–	39.4	·	·
C/C=C(\C)C(=O)OC1CC(C)(C)C[C@H]2C3=CC[C@@H]4[C@@]5(C)CCC(O[C@@H]6O[C@@H](C(=O)O)[C@@H](O)C(O[C@@H]7OC[C@H](O)[C@@H](O)[C@@H]7O[C@@H]7OC(CO)C(O)[C@@H](O)[C@@H]7O)C6O[C@@H]6OC(CO)C(O)C(O)C6O)[C@@](C)(CO)[C@@H]5CC[C@]4(C)[C@]3(C)CC(O)[C@@]12CO (stereo not given in full)	–	–	58	–	·
O=C(Cc1ccccn1)NCC[C@@H]1CC[C@@H](NC(=O)c2ccccc2F)[C@H](CO)O1	–	–	35.1	·	·
COCCNc1nc(NCCOC)c2sc(-c3ccccc3)cc2n1	–	–	–	–	–
CCN1CCN(C(=O)CCCn2c(C)c3cnn(-c4ccccc4)c(=O)c3c2C)CC1	–	–	–	–	·
Cc1cc(C)nc(SCC(=O)Nc2ccccc2[N+](=O)[O-])n1	·	–	·	–	–
C[C@H](CO)N1C[C@H](C)[C@@H](CN(C)Cc2ccccc2)Oc2ccc(NC(=O)CCCCCC(=O)Nc3ccccc3N)cc2C1=O	–	–	·	28.9	·
CN1CCN(c2cc(CNC[C@H]3O[C@@H](n4cnc5c(=O)[nH]c(N)nc54)[C@H](O)[C@@H]3O)ccc2F)CC1	–	–	54.0	–	·
O=C(O)C1CSC(c2ccco2)N1 (stereo not given)	–	–	86	–	–
CC1(C)CC[C@]2(C(=O)O[C@@H]3OC(CO)[C@@H](O)[C@H](O)[C@H]3O)CC[C@]3(C)C(=CCC4[C@@]5(C)CC[C@H](O[C@@H]6OC(C(=O)O)[C@@H](O)[C@H](O)[C@H]6O)C(C)(C)C5CC[C@]43C)[C@@H]2C1 (stereo not given in full)	–	–	–	–	·
CCOc1cc(N2CCOCC2)c(OCC)cc1NC(=O)C(C)C	–	–	–	–	–
COc1ccc2c3c([nH]c2c1)[C@H](CO)N(C(=O)CN(C)C)CC31CCN(Cc2ccncc2)CC1	–	·	–	·	·
NS(=O)(=O)c1ccc(NC(=O)c2cccc3cc4ccccc4nc23)cc1	–	·	–	62.2	–
COc1cccc(NC(=O)Nc2ccc3c(c2)C(=O)N(C)C[C@@H](OC)[C@@H](C)CN(C)[C@H](C)CO3)c1	95	–	–	·	·
COc1ccccc1N1CCN(C(=O)C(C)CS(=O)(=O)c2ccc3c(c2)NC(=O)CS3)CC1 (stereo not given)	–	–	68	–	–
CCOc1ccc(N2CC(C(=O)NCC(=O)Nc3ccc(F)c(F)c3F)CC2=O)cc1 (stereo not given)	–	–	43.8	–	–
C[C@@H]1CN([C@H](C)CO)C(=O)c2cc(NC(=O)c3ccncc3)ccc2O[C@@H]1CN(C)S(=O)(=O)c1ccc(F)cc1	–	–	–	·	·
C[C@H](CO)N1C[C@H](C)[C@H](CN(C)Cc2ccc(Oc3ccccc3)cc2)Oc2ccc(NC(=O)CCCN(C)C)cc2CC1=O	58	–	–	·	·
NC(=N\N=Cc1ccccc1)/C(N)=N/N=Cc1ccccc1	–	–	–	–	–
C[C@@H]1CN([C@@H](C)CO)C(=O)Cc2cc(NC(=O)CCCN(C)C)ccc2O[C@H]1CN(C)Cc1ccc(-c2ccccc2)cc1	76.7!	·	–	·	·
O=C(O)C[C@H]1C[C@@H]2c3cc(NS(=O)(=O)c4ccccc4)ccc3O[C@@H]2[C@@H](CO)O1	–	–	–	·	·
COc1ccc(Cl)cc1NC(=O)CN(C)CC(=O)Nc1cc(OC)c(OC)c(OC)c1	–	–	–	32.5	–
O=C(Nc1ccc2oc(-c3cccnc3)nc2c1)c1ccc([N+](=O)[O-])o1	–	·	–	34.9	–
O=C1c2ccccc2CCc2ccccc21	–	–	–	–	–
SMILES	RAD52 inh	RAD54 branch	Casp6 inh	Glyco luc inh	NSD2 HMT inh
Cc1noc(C)c1S(=O)(=O)Nc1ccc2c(c1)C(=O)N([C@@H](C)CO)C[C@H](C)[C@@H](CN(C)S(=O)(=O)c1ccc(F)cc1)OCCCC[C@H](C)O2	75	–	–	·	·
COc1cccc(-c2ccc(C3[C@@H]4CN(C(=O)Nc5ccc(F)cc5)C[C@H]3N4)cc2)c1 (stereo not given in full)	–	·	–	·	·
CN1CCN(c2ccc(NC(=O)c3ccc(Br)o3)cc2)CC1	–	–	–	–	–
C[C@H]1CN([C@@H](C)CO)C(=O)Cc2cc(NC(=O)Cc3cn(C)c4ccccc34)ccc2O[C@H]1CN(C)C	–	–	–	·	·
O=c1ccc2[n+]([O-])c3ccc(O)cc3oc-2c1	–	·	87.9	–	101.9
COc1ccc(NC(=O)Nc2ccc3c(c2)C(=O)N([C@@H](C)CO)C[C@@H](C)[C@@H](CN(C)C(=O)Nc2cccc4ccccc24)OCCCC[C@@H](C)O3)cc1	–	–	–	·	·
CO[C@H]1CN(C)C(=O)c2cc(NC(C)=O)ccc2OC[C@H](C)N(S(=O)(=O)c2cn(C)cn2)C[C@@H]1C	–	–	–	·	·
Cc1nnc(C)c2c(C)n(/N=C/c3cc(Br)ccc3O)c(C)c12	·	·	·	·	–
COCC(=O)N1[C@@H]2CN(C(=O)Nc3ccccc3F)c3ccccc3[C@@H]2[C@@H]1CO	–	–	35.7	·	·
C[C@H]1CCCCO[C@@H](CN(C)C(=O)CCCN(C)C)[C@@H](C)CN([C@@H](C)CO)C(=O)c2cc(NS(=O)(=O)c3ccc(Cl)cc3)ccc2O1	54	–	–	·	·
CO[C@H]1CN(C)C(=O)c2ccc(NC(=O)Nc3cc(Cl)cc(Cl)c3)cc2OC[C@H](C)NC[C@H]1C	54	–	–	·	·
CS(=O)(=O)N1CC2(C1)[C@@H](c1ccccc1)[C@H](CO)N2Cc1ccc(F)cc1	–	·	–	·	·
Cc1nc(NC(=O)CSc2nnc3ncccn23)sc1C	·	·	·	·	–
Oc1cc2c(cc1O)C1c3ccc(O)c(O)c3OCC1(O)C2 (stereo not given)	–	–	42.1	–	·
CCCCCCC(=O)N(O)C1CC(=O)N(Cc2ccccc2)C1=O (stereo not given)	·	–	·	49.2	–
CC=Cc1ccc2n(c1=O)C[C@H]1[C@H](CO)[C@@H](C(=O)NCc3ccc4c(c3)OCO4)[C@@H]2N1C(=O)C1CC1 (mixture of isomers)	58.1	–	–	·	·
Cc1ccccc1NC(=O)C1CCCN(S(=O)(=O)c2cnc[nH]2)C1 (stereo not given)	–	–	91.1	–	·
O=c1c2ccccc2nc(/C=C/c2cccnc2)n1Cc1ccccc1	–	·	46	–	–
CC(C)c1ccc2c(c1)[C@H]1OCC[C@H]1[C@@H](c1cccs1)N2	·	·	·	–	–
C[C@@H]1CN([C@H](C)CO)C(=O)c2cc(NC(=O)Cn3cnnn3)ccc2O[C@@H]1CN(C)C(=O)Nc1ccccc1	–	–	–	·	·
COc1cc(C=c2c3ccccc3n3c2cc(-c2ccccc2)[n+]3C)cc(OC)c1OC	–	·	96.3	–	·
Cc1ccc(S(=O)(=O)c2cc3c(=O)n4ccccc4nc3n(CCc3ccccc3)c2=N)cc1	–	–	–	69	–
